# In the supplement of paper PMC8728848:
# Only a selection was taken, and the strongest signals are over-represented in it overall.
# B1: GS14009A-pdi-495-27-495 (Parabacteroides distasonis) (protein)
# chain: FEEVNTDPDSPTDVPTTNLLAYSLYYTSYRLYDRWFAMDEPMTFCGYASKMTYIDESRYNFRTGVQDTNWEYLYRILNNLKDIEKRATFNETPNMLNVSKVMQVHLMQVATDRWRDVPYTDAAKMTDGILQPKYDKQEDIYPGLLATLKEAADGFADGGSDDLGEGDLLFGGDIEKWQRYCNSMRLRLAMRISEVSPALAKETVEEVMGNPTKYPIMESNDDNAFFWWIGTDPNYYEPMADGYRTRKTEYCAADVIVDHMNTREDPRRSSYFQPTKESVEAGEPKYVGYTIGAKANAVASKYSIWGARFFTDLAGFSPYMRVAEPWFCVAEASMLGWNTGISAEDAYNKAVTYSMEENSVSAEDIADYLANAGKFTNDKKQIYYEEWVAMFKQGMEGWSLYRRTGVPDNLYPAPGRPANYSNHNVPPFRSPYPDKERNLNNANCAPFDAEVVDNLWGKQMWWDTRTGVH
# How the values were obtained:
# Assay in all cases: glycan array binding signal (z-score within array); higher = stronger binding
# Conditions in all cases: glycan notation: IUPAC condensed, linker removed
# [1] = biological target: Fuc(a1-2)Gal(b1-3)GlcNAc(b1-2)Man(a1-3)[Fuc(a1-2)Gal(b1-3)GlcNAc(b1-2)Man(a1-6)]Man(b1-4)GlcNAc(b1-4)GlcNAc
# Method in brief: (§1)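 Glycan array binding is given as a within-array Z-score, which can be read as non-binding when negative. The arrays, 3228 of them, came from the Consortium for Functional Glycomics database and were retained only where the protein sequence was available. Z-scores were averaged across arrays of the same protein sequence at different concentrations or buffers and across linkers.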
# [2] = biological target: Fuc(a1-2)Gal(b1-3)GlcNAc(b1-3)[Fuc(a1-2)Gal(b1-3)GlcNAc(b1-6)]GalNAc
# Method in brief: as §1
# [3] = biological target: Fuc(a1-2)[Gal(a1-3)]Gal(b1-3)GalNAc
# Method in brief: as §1
# [4] = biological target: Fuc(a1-2)[Gal(a1-3)]Gal(b1-4)[Fuc(a1-3)]GlcNAc(b1-3)GalNAc
# Method in brief: as §1
# [5] = biological target: Fuc(a1-2)[GalNAc(a1-3)]Gal(b1-4)GlcNAc(b1-2)Man(a1-3)[Fuc(a1-2)[GalNAc(a1-3)]Gal(b1-4)GlcNAc(b1-2)Man(a1-6)]Man(b1-4)GlcNAc(b1-4)[Fuc(a1-6)]GlcNAc
# Method in brief: as §1
# [6] = biological target: Fuc(a1-2)[GalNAc(a1-4)]Gal(b1-4)GlcNAc
# Method in brief: as §1
# [7] = biological target: Gal(a1-3)Gal(b1-3)GlcNAc(b1-6)GalNAc
# Method in brief: as §1
# Gal(a1-3)Gal(b1-4)Glc = biological target: Gal(a1-3)Gal(b1-4)Glc
# Method in brief: as §1
# [8] = biological target: Gal(a1-4)Gal(b1-3)GlcNAc(b1-2)Man(a1-3)[Gal(a1-4)Gal(b1-3)GlcNAc(b1-2)Man(a1-6)]Man(b1-4)GlcNAc(b1-4)GlcNAc
# Method in brief: as §1
# [9] = biological target: Gal(a1-4)Gal(b1-4)GlcNAc(b1-2)Man(a1-3)[Gal(a1-4)Gal(b1-4)GlcNAc(b1-2)Man(a1-6)]Man(b1-4)GlcNAc(b1-4)GlcNAc
# Method in brief: as §1
# [10] = biological target: Gal(b1-3)GalNAc(b1-4)Gal(b1-4)Glc
# Method in brief: as §1
# [11] = biological target: Gal(b1-3)GlcNAc(b1-3)Gal(b1-4)GlcNAc(b1-2)Man(a1-3)[Gal(b1-3)GlcNAc(b1-3)Gal(b1-4)GlcNAc(b1-2)Man(a1-6)]Man(b1-4)GlcNAc(b1-4)GlcNAc
# Method in brief: as §1
# [12] = biological target: Gal(b1-3)[Fuc(a1-4)]GlcNAc(b1-2)Man(a1-3)[Gal(b1-3)[Fuc(a1-4)]GlcNAc(b1-2)Man(a1-6)]Man(b1-4)GlcNAc(b1-4)[Fuc(a1-6)]GlcNAc
# Method in brief: as §1
# [13] = biological target: Gal(b1-3)[Fuc(a1-4)]GlcNAc(b1-6)GalNAc
# Method in brief: as §1
# [14] = biological target: Gal(b1-4)GlcNAc(b1-2)Man(a1-3)[GlcNAc(b1-4)][Gal(b1-4)GlcNAc(b1-2)Man(a1-6)]Man(b1-4)GlcNAc(b1-4)GlcNAc
# Method in brief: as §1
# [15] = biological target: Gal(b1-4)GlcNAc(b1-3)Gal(b1-4)GlcNAc(b1-2)Man(a1-3)[Gal(b1-4)GlcNAc(b1-3)Gal(b1-4)GlcNAc(b1-2)Man(a1-6)]Man(b1-4)GlcNAc(b1-4)GlcNAc
# Method in brief: as §1
# [16] = biological target: Gal(b1-4)GlcNAc(b1-3)Gal(b1-4)GlcNAc(b1-2)[Gal(b1-4)GlcNAc(b1-3)Gal(b1-4)GlcNAc(b1-6)]Man(a1-6)[Gal(b1-4)GlcNAc(b1-3)Gal(b1-4)GlcNAc(b1-2)Man(a1-3)]Man(b1-4)GlcNAc(b1-4)GlcNAc
# Method in brief: as §1
# [17] = biological target: Gal(b1-4)GlcNAc(b1-3)Gal(b1-4)GlcNAc(b1-2)[Gal(b1-4)GlcNAc(b1-3)Gal(b1-4)GlcNAc(b1-6)]Man(a1-6)[Gal(b1-4)GlcNAc(b1-3)Gal(b1-4)GlcNAc(b1-2)Man(a1-3)]Man(b1-4)GlcNAc(b1-4)[Fuc(a1-6)]GlcNAc
# Method in brief: as §1
# [18] = biological target: Gal(b1-4)GlcNAc(b1-3)Gal(b1-4)GlcNAc(b1-3)Gal(b1-4)GlcNAc(b1-3)Gal(b1-4)GlcNAc(b1-2)Man(a1-3)[Gal(b1-4)GlcNAc(b1-3)Gal(b1-4)GlcNAc(b1-3)Gal(b1-4)GlcNAc(b1-3)Gal(b1-4)GlcNAc(b1-2)Man(a1-6)]Man(b1-4)GlcNAc(b1-4)[Fuc(a1-6)]GlcNAc
# Method in brief: as §1
# [19] = biological target: Gal(b1-4)GlcNAc(b1-3)Gal(b1-4)GlcNAc(b1-3)Gal(b1-4)GlcNAc(b1-3)Gal(b1-4)GlcNAc(b1-2)[Gal(b1-4)GlcNAc(b1-3)Gal(b1-4)GlcNAc(b1-3)Gal(b1-4)GlcNAc(b1-3)Gal(b1-4)GlcNAc(b1-6)]Man(a1-6)[Gal(b1-4)GlcNAc(b1-3)Gal(b1-4)GlcNAc(b1-3)Gal(b1-4)GlcNAc(b1-3)Gal(b1-4)GlcNAc(b1-2)Man(a1-3)]Man(b1-4)GlcNAc(b1-4)[Fuc(a1-6)]GlcNAc
# Method in brief: as §1
# [20] = biological target: Gal(b1-4)GlcNAc(b1-3)Gal(b1-4)GlcNAc(b1-3)Gal(b1-4)GlcNAc(b1-3)Gal(b1-4)GlcNAc(b1-3)Gal(b1-4)GlcNAc(b1-2)[Gal(b1-4)GlcNAc(b1-3)Gal(b1-4)GlcNAc(b1-3)Gal(b1-4)GlcNAc(b1-3)Gal(b1-4)GlcNAc(b1-3)Gal(b1-4)GlcNAc(b1-6)]Man(a1-6)[Gal(b1-4)GlcNAc(b1-3)Gal(b1-4)GlcNAc(b1-3)Gal(b1-4)GlcNAc(b1-3)Gal(b1-4)GlcNAc(b1-3)Gal(b1-4)GlcNAc(b1-2)Man(a1-3)]Man(b1-4)GlcNAc(b1-4)[Fuc(a1-6)]GlcNAc
# Method in brief: as §1
# [21] = biological target: Gal(b1-4)GlcNAc(b1-3)Gal(b1-4)GlcNAc(b1-3)[Gal(b1-4)GlcNAc(b1-3)Gal(b1-4)GlcNAc(b1-6)]GalNAc
# Method in brief: as §1
# [22] = biological target: Gal(b1-4)GlcNAc(b1-3)Gal(b1-4)GlcNAc(b1-6)[Gal(b1-3)]GalNAc
# Method in brief: as §1
binder,measurement,setting,value
B1,glycan array binding signal (z-score),[1],2.57
same,glycan array binding signal (z-score),[2],-0.336
same,glycan array binding signal (z-score),[3],0.023
same,glycan array binding signal (z-score),[4],-0.109
same,glycan array binding signal (z-score),[5],2.8
same,glycan array binding signal (z-score),[6],-0.532
same,glycan array binding signal (z-score),[7],-0.003
same,glycan array binding signal (z-score),Gal(a1-3)Gal(b1-4)Glc,-0.017
same,glycan array binding signal (z-score),[8],2.33
same,glycan array binding signal (z-score),[9],2.23
same,glycan array binding signal (z-score),[10],0.001
same,glycan array binding signal (z-score),[11],4.58
same,glycan array binding signal (z-score),[12],1.2
same,glycan array binding signal (z-score),[13],0.634
same,glycan array binding signal (z-score),[14],15.2
same,glycan array binding signal (z-score),[15],0.299
same,glycan array binding signal (z-score),[16],10.6
same,glycan array binding signal (z-score),[17],0.552
same,glycan array binding signal (z-score),[18],0.445
same,glycan array binding signal (z-score),[19],7.28
same,glycan array binding signal (z-score),[20],3.33
same,glycan array binding signal (z-score),[21],0.573
same,glycan array binding signal (z-score),[22],-0.044
